Screening results deposited in PubChem BioAssay by National Center for Advancing Translational Sciences (NCATS).
Only some compounds are listed: those with a hit (about 7.5% of all), similar ones and a draw of the others.
Luc counter = Counterscreen for Luciferase (Kinase-Glo TM) Inhibition; Luciferin 4-monooxygenase (Photuris pensylvanica), Q27757; Kinase-Glo luciferase, ATP luminescence, 8 min; Potency, µM (doses to about 38.3 µM), most hits filed as inhibitors; actives 0.28% (n = 200,000); AID 1379, 2008; further: nearly all actives have a fitted effect of over 60% in size
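Compounds were added to a substrate mix at pH 7.2 (50 mM imidazole, 10 uM ATP, within the enzyme's linear range), followed by Kinase-Glo detection reagent; luminescence was measured after 8 minutes at ambient temperature.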
ELG1 genotox = qHTS screen for small molecules that induce genotoxicity in human embryonic kidney (HEK293T) cells expressing luciferase-tagged ELG1; HEK293T ELG1-luciferase reporter, luminescence, 16 h; Potency, µM (top dose mostly 46 µM), hits mostly activators; actives 1.3% (n = 330,000); further: nearly all actives have a fitted effect of over 60% in size
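HEK293T cells expressing luciferase-tagged ELG1 were treated with compound or DMSO for 16 hr at 37°C. Luciferase activity was then read after 30 min with ONE-Glo at room temperature; rising signal flags genetic stress.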
NPC1 promoter act = qHTS Assay for NPC1 Promoter Activators. Huh7 NPC1 promoter luciferase reporter, 24 h. actives 2.4% (n = 320,000). Potency, µM (titrated, usually from 9.22 µM), actives largely listed as activators; further: nearly all actives have a fitted effect of over 60% in size
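Quantitative HTS used a cell-based reporter: Huh7 cells stably bearing the NPC1 promoter upstream of luciferase were treated with compounds for 24 h, and promoter activation was read as luminescence.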
SMN2 splice enh = qHTS Assay for Enhancers of SMN2 Splice Variant Expression; HEK293 SMN2-luciferase splicing reporter, luminescence, 30-36 h; Potency, µM (highest dose often 46.1 µM), usual class: activators; actives 2.8% (n = 210,000); further: nearly all actives have a fitted effect of over 55% in size
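qHTS luciferase splicing reporter: luminescence rises when SMN2 exon 7 is included in transfected HEK293 cells. Compound exposure lasted 30-36 h at 37C, with 4.5 mM final sodium butyrate as control, followed by a ONE-Glo read.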
FLuc counter = qHTS profiling assay for firefly luciferase inhibitor/activator using purifed enzyme and Km concentrations of substrates (counterscreen for miR-21 project). Luciferin 4-monooxygenase (Photinus pyralis), P08659. purified FLuc, Km substrates, luminescence inhibition. Potency, µM (highest dose often 57.5 µM), most hits filed as inhibitors. actives 6.9% (n = 360,000). AID 588342, 2011; further: nearly all actives have a fitted effect of over 55% in size
Target sequence (P08659 whole entry, looked up): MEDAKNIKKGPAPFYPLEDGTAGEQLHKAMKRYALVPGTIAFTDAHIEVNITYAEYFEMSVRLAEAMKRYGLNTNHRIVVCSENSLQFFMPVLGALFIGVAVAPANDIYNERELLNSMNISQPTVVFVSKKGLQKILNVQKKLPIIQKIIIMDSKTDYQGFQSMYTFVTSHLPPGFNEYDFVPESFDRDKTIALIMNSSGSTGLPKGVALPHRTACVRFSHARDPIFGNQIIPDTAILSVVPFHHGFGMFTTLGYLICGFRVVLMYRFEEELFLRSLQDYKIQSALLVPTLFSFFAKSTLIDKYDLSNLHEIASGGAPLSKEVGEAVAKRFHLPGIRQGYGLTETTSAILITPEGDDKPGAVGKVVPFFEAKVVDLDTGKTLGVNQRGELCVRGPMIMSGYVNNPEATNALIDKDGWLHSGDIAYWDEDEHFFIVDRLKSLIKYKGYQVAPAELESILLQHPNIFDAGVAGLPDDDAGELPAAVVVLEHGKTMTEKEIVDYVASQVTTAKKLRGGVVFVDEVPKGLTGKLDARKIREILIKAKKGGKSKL
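Purified P. pyralis luciferase (10nM final) with 10uM D-luciferin and 10uM ATP (Km levels) in 50mM Tris acetate pH 7.5, 10mM Mg acetate, 0.01% Tween-20, 0.05% BSA; qHTS 6-point titration, ~60 µM downward; luminescence read.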
Rab9 promoter act = qHTS Assay for Rab9 Promoter Activators | Huh7 Rab9 promoter-luciferase reporter, luminescence, 24 h | Potency, µM (doses to about 9.22 µM), actives largely listed as activators | actives 2.8% (n = 320,000) | AID 485297, 2010; further: nearly all actives have a fitted effect of over 60% in size
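Luminescence read-out: Huh7 cells stably expressing Rab9-luciferase, treated 24 h with compound at 37 °C, then lysed with luciferase reagent for 10 min at ambient before reading.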
A number is an active result; ! = a repeat was not active; [ ] = remark or other dose. The call rests on the fitted dose curve; in most records, active means well fitted curve in the direction sought with a large enough effect; inconclusive means small, poorly fitted or top-dose-only effect, or another doubt; inactive means no such curve, though single readings can be large; an effect the other way counts as inactive or inconclusive.

For Cc1cc(F)ccc1S(=O)(=O)N1CCCOC1CNC(=O)C(=O)NCc1ccncc1 (configuration not stated) the results were ELG1 genotox inactive, NPC1 promoter act inactive, FLuc counter inactive and Rab9 promoter act inactive.
For Cc1ccccc1C(=O)Nc1ccc(N(C)C)c2ccccc12 the results were ELG1 genotox inactive, NPC1 promoter act inactive, FLuc counter inconclusive and Rab9 promoter act inactive.
Cc1ccc(C2=NN(S(C)(=O)=O)C(c3ccc4nccnc4c3)C2)cc1 (configuration not stated) was read as Luc counter inactive, ELG1 genotox inconclusive, NPC1 promoter act inconclusive, SMN2 splice enh 13µM, FLuc counter inconclusive and Rab9 promoter act inconclusive.
`COc1cc(NC(=O)c2cccs2)c(C(=O)OCC(=O)c2cc(C)n(-c3ccccc3)c2C)cc1OC` gave Luc counter inactive, ELG1 genotox inactive, NPC1 promoter act inactive, SMN2 splice enh inactive, FLuc counter 5.36µM and Rab9 promoter act inactive.
For Cc1ccccc1Nc1nnc(-c2ccc(C)c(S(=O)(=O)N3CCCCC3)c2)c2ccccc12 the results were SMN2 splice enh inactive and FLuc counter inactive.
For Cc1ccc(CNC(=O)CSc2ccsc2[N+](=O)[O-])cc1 the results were Luc counter inactive, ELG1 genotox inconclusive, NPC1 promoter act inconclusive, SMN2 splice enh inconclusive, FLuc counter inconclusive and Rab9 promoter act 1.41µM.
`CCc1ccc(CN(C(=O)c2ccc(OC)cc2)C2CCS(=O)(=O)C2)cc1` (configuration not stated) gave SMN2 splice enh inactive and FLuc counter inactive.
`Cc1ccc(Cl)cc1N1CCN(c2nc3ccccc3c3nc(-c4cccnc4)nn23)CC1` gave SMN2 splice enh inactive and FLuc counter inactive.
O=C(Nc1ccc2[nH]c(=O)[nH]c2c1)c1ccc([N+](=O)[O-])o1 was read as ELG1 genotox inactive, NPC1 promoter act inactive, FLuc counter inactive and Rab9 promoter act inactive.
For O=C1c2ccccc2C(=O)N1CCOc1cccc(Br)c1 the results were ELG1 genotox inconclusive, NPC1 promoter act inactive, FLuc counter 11µM and Rab9 promoter act inconclusive.
Screening CCOc1ccc(/C=N/Nc2cc(=O)n(C)c(=O)n2C)cc1 returned Luc counter inactive, ELG1 genotox inactive, NPC1 promoter act inactive, SMN2 splice enh inactive, FLuc counter inactive and Rab9 promoter act inactive.
`COc1ccc(N=Cc2sc3ccccc3c2Cl)cc1` gave Luc counter inactive, ELG1 genotox inactive, NPC1 promoter act inactive, SMN2 splice enh inactive, FLuc counter 4.8µM and Rab9 promoter act inactive.
For CCN(C(=O)COC(=O)c1ccc(N2C(=O)c3ccccc3C2=O)cc1)C1CCS(=O)(=O)C1 (configuration not stated) the results were Luc counter inactive, ELG1 genotox inactive, NPC1 promoter act inactive, SMN2 splice enh inactive, FLuc counter inactive and Rab9 promoter act inactive.
For Cc1cc(C)c(-n2c(SCc3nc4ccccc4s3)n[nH]c2=O)c(C)c1 the results were ELG1 genotox inactive, NPC1 promoter act inactive, FLuc counter inactive and Rab9 promoter act inactive.
`Cc1ccc2oc(C(=O)NCCC3CCCCO3)c(C)c2c1` (configuration not stated) gave ELG1 genotox 3.7µM, NPC1 promoter act 0.56µM, FLuc counter 2.7µM and Rab9 promoter act 0.45µM.
Cc1[nH]c(-c2ccc(F)cc2)cc1C(=O)N1CCN(c2ccccc2F)CC1 was read as ELG1 genotox inactive, NPC1 promoter act inactive, FLuc counter inactive and Rab9 promoter act inactive.
`Cc1cccc(C)c1-n1cccc1/C=C1/C(=N)N2C(=NC1=O)SN=C2S(C)(=O)=O` gave Luc counter inactive, ELG1 genotox inactive, NPC1 promoter act inactive, SMN2 splice enh inactive, FLuc counter 24µM and Rab9 promoter act inactive.
`O=C(Nc1ccccc1)C(=O)Nc1ccc2c(c1)N(C(=O)C1CC1)CCC2` gave ELG1 genotox 1.6µM, NPC1 promoter act 1.1µM, FLuc counter 3.4µM and Rab9 promoter act 1.1µM.
Screening CCC(=O)NCCc1nc2cc(NC(=O)c3ccc(Cl)cc3)ccc2n1C returned ELG1 genotox inconclusive, NPC1 promoter act 1.8µM, FLuc counter 11µM and Rab9 promoter act 0.63µM.
`Cc1ccnc(NC(=O)CNC(=O)c2ccc3ccccc3c2)c1` gave ELG1 genotox 21µM, NPC1 promoter act inactive, FLuc counter inconclusive and Rab9 promoter act inactive.
For O=C(NCc1ccco1)c1cc2ccccc2c(=O)o1 the results were ELG1 genotox inactive, NPC1 promoter act inactive, FLuc counter 15µM and Rab9 promoter act inactive.
Screening CCOC(=O)c1sc(SCC(=O)Nc2ccc(N(C)C)cc2)nc1N returned Luc counter inactive, ELG1 genotox inactive, NPC1 promoter act inactive, SMN2 splice enh inactive, FLuc counter 6µM and Rab9 promoter act inactive.
Screening O=C(NCc1ccccn1)Nc1cccc(Cl)c1 returned Luc counter inactive, ELG1 genotox inconclusive, NPC1 promoter act inactive, SMN2 splice enh inactive, FLuc counter 19µM and Rab9 promoter act inactive.
For Cc1ccc(NCc2ccccc2)cc1 the results were Luc counter inactive, ELG1 genotox inactive, NPC1 promoter act inactive, SMN2 splice enh inactive, FLuc counter inconclusive and Rab9 promoter act inactive.
`Cc1ccc(S(=O)(=O)N2CC(C)N(C(=O)N3CCOCC3)C2C)cc1` (configuration not stated) gave ELG1 genotox inactive, NPC1 promoter act inactive, FLuc counter inactive and Rab9 promoter act inactive.
Screening COC(=O)CC1C(C)(C)C(=O)C2CC3C4=CC(=O)OC(c5ccoc5)[C@]4(C)CCC3[C@@]1(C)C2=O (some centres not stated) returned Luc counter inactive and SMN2 splice enh inactive.
Screening CCOC(=O)c1sc(NC(=O)CSc2ncn(-c3ccccc3)n2)nc1C returned Luc counter inactive, ELG1 genotox inactive, NPC1 promoter act inactive, SMN2 splice enh inactive, FLuc counter inactive and Rab9 promoter act inactive.
For CCC(=O)Nc1cc(OC)c(NC(=O)c2ccccc2)cc1OC the results were Luc counter inactive, ELG1 genotox inactive, NPC1 promoter act inactive, SMN2 splice enh inconclusive, FLuc counter inactive and Rab9 promoter act inactive.
Cn1c(CCNC(=O)c2ccccc2)nc2cc(NC(=O)c3ccco3)ccc21 was read as Luc counter inactive, ELG1 genotox inconclusive, NPC1 promoter act inactive, SMN2 splice enh inactive, FLuc counter inconclusive and Rab9 promoter act inactive.
`CCCCCOc1ccc(CSc2ncn[nH]2)cc1` gave Luc counter inactive, ELG1 genotox inconclusive, NPC1 promoter act inconclusive, SMN2 splice enh 11.2µM, FLuc counter 12µM and Rab9 promoter act 2.51µM.
For CCn1nnc2cc(C(=O)Nc3cc(OC)cc(OC)c3)ccc21 the results were ELG1 genotox inconclusive, NPC1 promoter act inactive, FLuc counter 17µM and Rab9 promoter act inactive.
Screening Cc1ccc(C(=O)Nc2nnc(S(=O)(=O)N3CCCCCC3)s2)cc1 returned ELG1 genotox inactive, NPC1 promoter act inactive, FLuc counter 9.53µM! and Rab9 promoter act inactive.
`Cc1ccsc1/C=N/NC(=O)c1cc(-c2ccncc2)nc2ccccc12` gave Luc counter inactive, ELG1 genotox inactive, NPC1 promoter act inactive, SMN2 splice enh inactive, FLuc counter inactive and Rab9 promoter act inactive.
